ChEMBL document CHEMBL2218924, “A broad activity screen in support of a chemogenomic map for kinase signalling research and drug discovery” (Biochem J, 2013)

What follows are compounds tested against Ribosomal protein S6 kinase alpha-3 (Homo sapiens) (UniProt P51812). Details: at 10 µM.
Sequence of Ribosomal protein S6 kinase alpha-3 (Homo sapiens) (P51812 whole entry): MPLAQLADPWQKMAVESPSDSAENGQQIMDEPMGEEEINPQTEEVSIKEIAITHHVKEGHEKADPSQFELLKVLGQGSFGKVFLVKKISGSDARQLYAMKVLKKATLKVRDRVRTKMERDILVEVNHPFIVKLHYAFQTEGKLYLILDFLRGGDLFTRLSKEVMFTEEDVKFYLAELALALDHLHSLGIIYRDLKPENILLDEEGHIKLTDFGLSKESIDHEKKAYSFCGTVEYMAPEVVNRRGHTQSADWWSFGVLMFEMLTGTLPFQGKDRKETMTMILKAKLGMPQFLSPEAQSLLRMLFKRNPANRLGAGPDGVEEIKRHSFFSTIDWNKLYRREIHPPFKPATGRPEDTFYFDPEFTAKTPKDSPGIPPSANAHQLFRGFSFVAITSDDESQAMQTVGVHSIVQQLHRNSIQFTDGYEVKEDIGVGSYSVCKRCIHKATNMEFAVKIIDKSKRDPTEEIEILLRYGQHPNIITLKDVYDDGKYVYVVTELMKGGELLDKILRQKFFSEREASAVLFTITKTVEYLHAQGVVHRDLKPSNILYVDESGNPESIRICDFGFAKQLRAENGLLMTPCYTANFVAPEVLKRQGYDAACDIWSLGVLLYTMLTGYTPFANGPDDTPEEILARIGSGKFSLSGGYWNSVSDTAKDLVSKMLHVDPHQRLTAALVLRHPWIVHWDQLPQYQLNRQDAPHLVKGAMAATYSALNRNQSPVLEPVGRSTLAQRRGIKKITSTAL

| Compound | residual activity [%] |
| --- | --- |
| Oc1c2ccccc2c2c3c(cccc13)N=N2 | 32 |
| Nc1nc(Nc2ccc(S(N)(=O)=O)cc2)nn1C(=S)Nc1c(F)cccc1F | -1 |
| O=C1Nc2ccc(Br)cc2/C1=C\c1cc2c([nH]1)CCCC2 | 37 |
| Cc1nc(-c2ccccc2)c(-c2ccncc2)o1 | 64 |
| COc1cc2ncnc(Nc3ccc(O)c(Br)c3)c2cc1OC | 12 |
| Nc1cccc(-c2cc3c(Oc4cccc(O)c4)ncnc3[nH]2)c1 | 32 |
| CCOc1cc2ncnc(Nc3cccc(Br)c3)c2cc1OCC | 40 |
| CO[C@H]1C[C@@H]2CC[C@@H](C)[C@@](O)(O2)C(=O)C(=O)N2CCCC[C@H]2C(=O)O[C@H]([C@H](C)C[C@@H]2CC[C@@H](O)[C@H](OC)C2)CC(=O)[C@H](C)/C=C(\C)[C@@H](O)[C@@H](OC)C(=O)[C@H](C)C[C@H](C)/C=C/C=C/C=C/1C | 55 |
| COc1cc2ncnc(Nc3ccc(Oc4ccccc4)cc3)c2cc1OC | 126 |
| COc1ccc(OC)c2c(=S)c3ccccc3[nH]c12 | 107 |
| CO[C@H]1[C@@H](OC)C[C@H](C)[C@@H](OC)C2=CC(=O)C=C(NC(=O)/C(C)=C/C=C/[C@H](OC)[C@@H](OC(N)=O)/C(C)=C/[C@@H]1C)C2=O | 36 |
| Cc1ccc(NC2=CC(=O)c3sc(C)nc3C2=O)cc1 | 123 |
| O=C1NC(=O)/C(=C\c2ccc3nccnc3c2)S1 | 35 |
| O=C1c2ccccc2-[n+]2ccc3c([nH]c4ccccc43)c21 | 50 |
| COc1ccc(CNc2nc(N(CCO)CCO)nc3c2ncn3C(C)C)cc1 | 22 |
| CN(C)c1ccc(/C=C2\C(=O)Nc3ccccc32)cc1 | 16 |
| Oc1ccc(Nc2nc(-c3ccc(Cl)cc3)cs2)cc1 | 86 |
| CC(C)n1cnc2c(NCc3ccccc3)nc(NCCCO)nc21 | 87 |

| Compound | residual activity [%] |
| --- | --- |
| N#Cc1cnc2cnc(NCc3cccnc3)cc2c1Nc1ccc(F)c(Cl)c1 | -1 |
| CC#CC(=O)Nc1cc2c(Nc3ccc(F)c(Cl)c3)ncnc2cn1 | 107 |
| Cn1cc(/C=C2\C(=O)Nc3ccc(S(N)(=O)=O)cc32)c2ccccc21 | 1 |
| NC(=O)c1ccc2[nH]c(-c3ccc(Oc4ccc(Cl)cc4)cc3)nc2c1 | 11 |
| COc1ccc(C(=O)Nc2sc3c(c2C(N)=O)CCCC3)cc1OC | 93 |
| N#CCCc1ccc2c(c1)-c1[nH]c3ccc([N+](=O)[O-])cc3c1CC(=O)N2 | 3 |
| Cn1cnc2cc3c(Nc4cccc(Br)c4)ncnc3cc21 | 93 |
| N#C/C(=C(\N)Sc1ccc(N)cc1)c1ccccc1C(F)(F)F | 15 |
| Nc1ccc2ncnc(NCCc3ccc(Oc4ccccc4)cc3)c2c1 | 45 |
| O=c1cc(-c2cccc3c2Sc2ccccc2S3)oc(N2CCOCC2)c1 | 93 |
| Cc1cc2ncc(-c3ccccc3)nc2cc1C | 40 |
| O=C(Nc1cccc(Nc2cc(Nc3cccc(C(F)(F)F)c3)ncn2)c1)C1CC1 | 66 |
| O=C1NC(=O)c2c1c1c3ccccc3[nH]c1c1[nH]c3cc(Br)ccc3c21 | 43 |
| O=C(Nc1cccc(Nc2nccc(Nc3cccc(C(F)(F)F)c3)n2)c1)C1CC1 | 27 |
| Oc1ccc(-c2nc(-c3ccc(F)cc3)c(-c3ccncc3)[nH]2)cc1 | 45 |
| CC[n+]1c(/C=C/N(C)c2ccccc2)n(-c2ccccc2)c2ccc(-c3nc4ccccc4s3)cc21 | 64 |
| O=C1NC(=O)c2cc(Nc3ccc(F)cc3)c(Nc3ccc(F)cc3)cc21 | 77 |

The compounds below were run against Ribosomal protein S6 kinase alpha-2 (Homo sapiens) (UniProt Q15349). Details: at 1 µM.
Sequence of Ribosomal protein S6 kinase alpha-2 (Homo sapiens) (Q15349 whole entry): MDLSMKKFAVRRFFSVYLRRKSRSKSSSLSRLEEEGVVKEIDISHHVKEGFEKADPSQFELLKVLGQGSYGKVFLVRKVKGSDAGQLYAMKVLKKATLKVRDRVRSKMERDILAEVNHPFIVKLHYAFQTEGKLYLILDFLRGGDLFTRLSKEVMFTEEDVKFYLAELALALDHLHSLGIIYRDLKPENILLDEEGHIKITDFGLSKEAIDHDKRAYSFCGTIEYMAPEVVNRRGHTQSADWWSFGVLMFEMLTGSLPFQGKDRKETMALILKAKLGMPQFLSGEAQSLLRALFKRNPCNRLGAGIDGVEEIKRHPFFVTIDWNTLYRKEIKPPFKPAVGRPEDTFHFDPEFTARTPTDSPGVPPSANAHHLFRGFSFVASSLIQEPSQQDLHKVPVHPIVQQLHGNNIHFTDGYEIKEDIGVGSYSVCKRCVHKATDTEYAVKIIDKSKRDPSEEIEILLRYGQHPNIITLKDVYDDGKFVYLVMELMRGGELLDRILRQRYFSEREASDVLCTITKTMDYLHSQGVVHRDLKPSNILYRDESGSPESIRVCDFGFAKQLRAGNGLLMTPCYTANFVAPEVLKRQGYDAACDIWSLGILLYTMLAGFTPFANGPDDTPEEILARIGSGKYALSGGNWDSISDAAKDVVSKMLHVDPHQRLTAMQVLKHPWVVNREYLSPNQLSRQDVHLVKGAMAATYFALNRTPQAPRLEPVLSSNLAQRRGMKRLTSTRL

| Compound | residual activity [%] |
| --- | --- |
| Oc1c2ccccc2c2c3c(cccc13)N=N2 | 58 |
| Nc1nc(Nc2ccc(S(N)(=O)=O)cc2)nn1C(=S)Nc1c(F)cccc1F | 0 |
| O=C1Nc2ccc(Br)cc2/C1=C\c1cc2c([nH]1)CCCC2 | 79 |
| Cc1nc(-c2ccccc2)c(-c2ccncc2)o1 | 100 |
| COc1cc2ncnc(Nc3ccc(O)c(Br)c3)c2cc1OC | 44 |
| Nc1cccc(-c2cc3c(Oc4cccc(O)c4)ncnc3[nH]2)c1 | 76 |
| CCOc1cc2ncnc(Nc3cccc(Br)c3)c2cc1OCC | 90 |
| CO[C@H]1C[C@@H]2CC[C@@H](C)[C@@](O)(O2)C(=O)C(=O)N2CCCC[C@H]2C(=O)O[C@H]([C@H](C)C[C@@H]2CC[C@@H](O)[C@H](OC)C2)CC(=O)[C@H](C)/C=C(\C)[C@@H](O)[C@@H](OC)C(=O)[C@H](C)C[C@H](C)/C=C/C=C/C=C/1C | 102 |
| COc1cc2ncnc(Nc3ccc(Oc4ccccc4)cc3)c2cc1OC | 100 |
| COc1ccc(OC)c2c(=S)c3ccccc3[nH]c12 | 90 |
| CO[C@H]1[C@@H](OC)C[C@H](C)[C@@H](OC)C2=CC(=O)C=C(NC(=O)/C(C)=C/C=C/[C@H](OC)[C@@H](OC(N)=O)/C(C)=C/[C@@H]1C)C2=O | 93 |
| Cc1ccc(NC2=CC(=O)c3sc(C)nc3C2=O)cc1 | 101 |
| O=C1NC(=O)/C(=C\c2ccc3nccnc3c2)S1 | 114 |
| O=C1c2ccccc2-[n+]2ccc3c([nH]c4ccccc43)c21 | 101 |
| COc1ccc(CNc2nc(N(CCO)CCO)nc3c2ncn3C(C)C)cc1 | 11 |
| CN(C)c1ccc(/C=C2\C(=O)Nc3ccccc32)cc1 | 74 |
| Oc1ccc(Nc2nc(-c3ccc(Cl)cc3)cs2)cc1 | 91 |
| CC(C)n1cnc2c(NCc3ccccc3)nc(NCCCO)nc21 | 101 |

| Compound | residual activity [%] |
| --- | --- |
| N#Cc1cnc2cnc(NCc3cccnc3)cc2c1Nc1ccc(F)c(Cl)c1 | 0 |
| CC#CC(=O)Nc1cc2c(Nc3ccc(F)c(Cl)c3)ncnc2cn1 | 99 |
| Cn1cc(/C=C2\C(=O)Nc3ccc(S(N)(=O)=O)cc32)c2ccccc21 | 4 |
| NC(=O)c1ccc2[nH]c(-c3ccc(Oc4ccc(Cl)cc4)cc3)nc2c1 | 18 |
| COc1ccc(C(=O)Nc2sc3c(c2C(N)=O)CCCC3)cc1OC | 94 |
| N#CCCc1ccc2c(c1)-c1[nH]c3ccc([N+](=O)[O-])cc3c1CC(=O)N2 | 8 |
| Cn1cnc2cc3c(Nc4cccc(Br)c4)ncnc3cc21 | 101 |
| N#C/C(=C(\N)Sc1ccc(N)cc1)c1ccccc1C(F)(F)F | 53 |
| Nc1ccc2ncnc(NCCc3ccc(Oc4ccccc4)cc3)c2c1 | 89 |
| O=c1cc(-c2cccc3c2Sc2ccccc2S3)oc(N2CCOCC2)c1 | 98 |
| Cc1cc2ncc(-c3ccccc3)nc2cc1C | 110 |
| O=C(Nc1cccc(Nc2cc(Nc3cccc(C(F)(F)F)c3)ncn2)c1)C1CC1 | 99 |
| O=C1NC(=O)c2c1c1c3ccccc3[nH]c1c1[nH]c3cc(Br)ccc3c21 | 44 |
| O=C(Nc1cccc(Nc2nccc(Nc3cccc(C(F)(F)F)c3)n2)c1)C1CC1 | 106 |
| Oc1ccc(-c2nc(-c3ccc(F)cc3)c(-c3ccncc3)[nH]2)cc1 | 105 |
| CC[n+]1c(/C=C/N(C)c2ccccc2)n(-c2ccccc2)c2ccc(-c3nc4ccccc4s3)cc21 | 117 |
| O=C1NC(=O)c2cc(Nc3ccc(F)cc3)c(Nc3ccc(F)cc3)cc21 | 103 |
